For orientation: AC50 means the concentration at which the activity in the assay is half-maximal.

Among the data in PubChem BioAssay (EPA / NIEHS) are outcome and AC50 values, retold here.

The target in experiment [1] is Transcription factor E2F1 (Homo sapiens) (UniProt Q01094). Kind of experiment: ATG_E2F_CIS: Attagene CIS-FACTORIAL HepG2 Assay for human E2F Transcription Factor 1 (AID 2282935). The note with it: HepG2 Attagene cis-reporter, E2F reporter RNA transcripts; actives raise or lower the signal. The essentials: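 Multiplexed cis-reporter assay: HepG2, transient transfection, 24 h dosing, mRNA quantitation by labeled RT-PCR and CE.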

A short description of experiment [2]: ATG_E_Box_CIS: Attagene CIS-FACTORIAL HepG2 Assay for human Enhancer Box (E-box) (AID 2282936). As to conditions: HepG2 E-box cis-reporter transcription, actives raise or lower the signal. The gist of the method:
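Multiplexed CIS reporter system in transiently transfected HepG2 cells measures native transcription factor activity. Reporter RNA after 24 h exposure is profiled by RT-PCR-capillary electrophoresis.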

Experiment [3] can be described thus: ATG_M_61_CIS: Attagene CIS-FACTORIAL HepG2 Assay for M61 Transcription Factor (Internal Marker) (AID 2282937). The note with it: HepG2 Attagene CIS-FACTORIAL M61 internal marker reporter; actives raise or lower the signal. The gist of the method:
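Transfect HepG2 with MRTUs; dose 24 h; isolate RNA; reverse-transcribe with DNase I treatment; PCR-amplify, FAM-label and cut with HpaI for 2 h at 37 C; resolve by CE. Bidirectional fitting against DMSO.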

Experiment [4] is described as follows: ATG_EGR_CIS: Attagene CIS-FACTORIAL HepG2 Assay for human Early Growth Response 1 (EGR1) (AID 2282938). As to conditions: HepG2 Attagene CIS-FACTORIAL EGR reporter mRNA; actives raise or lower the signal. The gist of the method: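 After a 24 h treatment of transiently transfected HepG2 cells, total RNA was reverse-transcribed and reporter sequences PCR-amplified, labelled and run on capillary electrophoresis. Reporters sit under cis-regulatory promoters sensing endogenous factors.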

Experiment [5] can be described thus: ATG_M_19_CIS: Attagene CIS-FACTORIAL HepG2 Assay for M19 Transcription Factor (Internal Marker) (AID 2282939). As to conditions: HepG2 Attagene CIS-FACTORIAL M19 internal marker reporter; actives raise or lower the signal. The gist of the method:
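Following a 24 h exposure, RNA from transfected HepG2 cells was reverse-transcribed, PCR-amplified with reporter-specific primers, end-labelled with 6-FAM and HpaI-digested before capillary separation. Values represent gain or loss versus DMSO.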

A short description of experiment [6]: ATG_ERE_CIS: Attagene CIS-FACTORIAL HepG2 Assay for Estrogen Response Element (ERE) (AID 2282940). As to conditions: HepG2 ERE cis-reporter, Attagene RNA transcript; actives raise or lower the signal. The gist of the method: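 HepG2, transient cis-reporter units, 24 h exposure. RNA isolated, oligo(dT) RT, reporter-specific PCR, FAM extension, HpaI cut, CE detection. Gain/loss-of-signal vs DMSO.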

Experiment [7] in a line: ATG_Ets_CIS: Attagene CIS-FACTORIAL HepG2 Assay for human Erythroblast Transformation Specific (ETS) (AID 2282941). As to conditions: HepG2 ETS cis-reporter transcription, actives raise or lower the signal. The essentials:
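Human HepG2 hepatoma cells were transiently transfected with promoter-driven reporter constructs and treated for 24 hours. Reporter transcripts were quantified by RT-PCR with fluorescent primer extension; bidirectional curve fitting used DMSO as reference.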

Experiment [8] deals with Hepatocyte nuclear factor 3-beta (Homo sapiens) (UniProt Q9Y261). Put plainly: ATG_FoxA2_CIS: Attagene CIS-FACTORIAL HepG2 Assay for human Forkhead box A2 (FOXA2) (AID 2282942). As to conditions: HepG2 cis-reporter transcription factor activity, 24 h; actives raise or lower the signal. The gist of the method: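 24 h dosing of HepG2 bearing cis-reporter constructs; mRNA readout by RT-PCR/CE fluorescence; bidirectional fit, DMSO baseline.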

Experiment [9] in a line: ATG_FoxO_CIS: Attagene CIS-FACTORIAL HepG2 Assay for human Forkhead box O (FoxO) (AID 2282943). The note with it: HepG2 Attagene cis-reporter, FoxO element, mRNA; actives raise or lower the signal. The gist of the method: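 24 h chemical exposure, HepG2 with transient cis-MRTU transfection. RNA extraction, oligo(dT) RT, reporter-specific PCR, primer-extension labelling, HpaI digestion, CE fragment analysis; bidirectional fit, DMSO baseline.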

The nature of experiment [10]: ATG_GATA_CIS: Attagene CIS-FACTORIAL HepG2 Assay for human GATA Binding Protein (AID 2282944). The note with it: HepG2 GATA cis-element reporter, Attagene multiplex mRNA; actives raise or lower the signal. The essentials: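 DMSO serves as negative control and baseline for bidirectional fitting of reporter mRNA changes. HepG2 cells bearing transiently transfected cis-promoter reporters were exposed 24 h; transcripts detected via RT-PCR and capillary electrophoresis.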

Experiment [11] is described as follows: ATG_GLI_CIS: Attagene CIS-FACTORIAL HepG2 Assay for human Zinc Finger Protein GLI1 (AID 2282945). The note with it: HepG2, Attagene cis-factorial reporter mRNA, GLI element; actives raise or lower the signal. The essentials:
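HepG2 cells transiently transfected with cis-promoter multiplexed reporter units report endogenous transcription factor activity. After 24 h chemical exposure, reporter mRNA was quantified by RT-PCR, 6-FAM labelling, HpaI digestion and capillary electrophoresis, with bidirectional fitting against DMSO.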

Experiment [12] is described as follows: ATG_GRE_CIS: Attagene CIS-FACTORIAL HepG2 Assay for human Glucocorticoid Response Elements (GRE) (AID 2282947). The note with it: HepG2 GRE cis-reporter, Attagene multiplex mRNA; actives raise or lower the signal. The essentials:
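Following 24 h chemical exposure of transiently transfected HepG2 cells, total RNA was reverse-transcribed and reporter cDNA amplified, fluorescently labelled and sized by capillary electrophoresis. Signal gain or loss was fitted relative to DMSO vehicle.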

A short description of experiment [13]: ATG_ISRE_CIS: Attagene CIS-FACTORIAL HepG2 Assay for human Interferon Regulatory Factor 1 (IRF1) binding to an Interferon-Stimulated Response Element (ISRE) (AID 2282948). The note with it: HepG2 ISRE cis-reporter (Attagene), mRNA transcription readout; actives raise or lower the signal. The gist of the method: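 Cell-based cis-reporter assay; HepG2; 24 h exposure; reporter mRNA by RT-PCR plus capillary electrophoresis fluorescence; activity in either direction scored relative to DMSO.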

Experiment [14] in a line: ATG_M_06_CIS: Attagene CIS-FACTORIAL HepG2 Assay for M06 Transcription Factor (Internal Marker) (AID 2282950). As to conditions: HepG2 Attagene CIS-FACTORIAL M06 internal marker reporter; actives raise or lower the signal. The essentials: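 Fluorescence-labelled RT-PCR products from cis-promoter reporter units, cut with HpaI and resolved by capillary electrophoresis, give the signal. Cells are human HepG2, dosed for 24 h. Serves as background control, fitted relative to DMSO.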

In experiment [15] the target is Hypoxia-inducible factor 1-alpha (Homo sapiens) (UniProt Q16665). Kind of experiment: ATG_HIF1a_CIS: Attagene CIS-FACTORIAL HepG2 Assay for human Hypoxia Inducible Factor 1 (HIF1A) (AID 2282951). The note with it: HepG2 Attagene cis-factorial HIF1a reporter transcription; actives raise or lower the signal. The gist of the method: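 After 24 h chemical exposure of reporter-transfected HepG2 cells, reporter cDNA was PCR-amplified, labelled by 6-FAM primer extension (2 min 95 C, 20 s 68 C, 10 min 72 C), HpaI-cut (2 h, 37 C) and analysed by CE.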

Experiment [16] concerns the target Hepatocyte nuclear factor 6 (Homo sapiens) (UniProt Q9UBC0). Put plainly: ATG_HNF6_CIS: Attagene CIS-FACTORIAL HepG2 Assay for human Hepatocyte Nuclear Factor 6 (HNF6) (AID 2282952). The note with it: HepG2 Attagene cis-factorial HNF6 reporter transcription; actives raise or lower the signal. The gist of the method:
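HepG2 cells transiently transfected with cis-element-driven multiple reporter transcription units, dosed 24 h; reporter mRNA quantified by RT-PCR, FAM primer extension, HpaI digestion and capillary electrophoresis; bidirectional fit versus DMSO baseline.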

The target in experiment [17] is Heat shock factor protein 1 (Homo sapiens) (UniProt Q00613). Put plainly: ATG_HSE_CIS: Attagene CIS-FACTORIAL HepG2 Assay for human Heat Shock Transcription Factor 1 (HSE) (AID 2282953). As to conditions: HepG2 HSE cis-reporter, Attagene RNA transcription; actives raise or lower the signal. The gist of the method: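 After a 24 h incubation with test chemical, transfected HepG2 cells were harvested for RNA; reporter transcripts were measured by RT-PCR and capillary electrophoresis. Values reflect gain or loss of signal relative to DMSO.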

Experiment [18] in a line: ATG_MRE_CIS: Attagene CIS-FACTORIAL HepG2 Assay for human Metal Responsive Element (MRE) (AID 2282954). As to conditions: HepG2 MRE cis-reporter transcription, Attagene multiplex; actives raise or lower the signal. The gist of the method:
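Step one: transfect HepG2 with cis-regulated reporter units. Step two: dose 24 h. Step three: isolate RNA, RT-PCR, 6-FAM label, HpaI digest, capillary electrophoresis. Fit bidirectionally to DMSO.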

Experiment [19] is described as follows: ATG_M_32_CIS: Attagene CIS-FACTORIAL HepG2 Assay for M32 Transcription Factor (Internal Marker) (AID 2282949).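 Note: background control marker of the multiplexed CIS panel rather than a real target.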 As to conditions: HepG2 Attagene cis-factorial M32 reporter, mRNA; actives raise or lower the signal. The gist of the method: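 HepG2 cells transiently transfected with multiplexed cis-regulated reporter units, dosed 24 h. Reporter mRNA quantified by RT-PCR, 6-FAM labelling, HpaI digestion and capillary electrophoresis; bidirectional fit vs DMSO.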

Activity calls are given as the source filed them. Rule for the calls: active = hit-call score of the fitted dose curve at least 0.9, where 1 is the maximum; inactive = score below 0.9.

Sequence of Transcription factor E2F1 (Homo sapiens) (Q01094 whole entry, looked up): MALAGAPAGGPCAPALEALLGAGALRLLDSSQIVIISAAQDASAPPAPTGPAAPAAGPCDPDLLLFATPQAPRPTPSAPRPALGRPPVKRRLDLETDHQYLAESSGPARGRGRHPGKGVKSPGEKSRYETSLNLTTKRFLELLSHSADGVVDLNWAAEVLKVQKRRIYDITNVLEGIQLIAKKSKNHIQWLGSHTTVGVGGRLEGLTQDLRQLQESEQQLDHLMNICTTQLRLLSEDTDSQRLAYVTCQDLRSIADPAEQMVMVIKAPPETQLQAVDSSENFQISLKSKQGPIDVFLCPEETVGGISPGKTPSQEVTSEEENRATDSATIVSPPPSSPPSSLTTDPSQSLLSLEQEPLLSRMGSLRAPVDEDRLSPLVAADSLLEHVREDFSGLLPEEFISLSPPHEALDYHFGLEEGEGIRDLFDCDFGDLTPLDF
Sequence of Hepatocyte nuclear factor 6 (Homo sapiens) (Q9UBC0 whole entry, looked up): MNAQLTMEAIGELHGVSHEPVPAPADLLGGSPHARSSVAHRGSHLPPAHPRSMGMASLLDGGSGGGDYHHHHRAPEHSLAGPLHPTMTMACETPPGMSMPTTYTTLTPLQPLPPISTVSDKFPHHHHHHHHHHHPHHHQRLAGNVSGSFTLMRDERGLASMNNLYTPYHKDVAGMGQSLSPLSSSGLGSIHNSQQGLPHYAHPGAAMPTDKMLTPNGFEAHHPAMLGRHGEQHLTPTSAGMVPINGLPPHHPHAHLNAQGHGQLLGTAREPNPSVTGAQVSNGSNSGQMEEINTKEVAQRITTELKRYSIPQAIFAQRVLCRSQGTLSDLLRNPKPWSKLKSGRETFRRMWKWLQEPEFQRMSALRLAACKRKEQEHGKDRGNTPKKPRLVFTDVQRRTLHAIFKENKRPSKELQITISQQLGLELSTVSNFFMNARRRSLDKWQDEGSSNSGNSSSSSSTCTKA
Sequence of Hypoxia-inducible factor 1-alpha (Homo sapiens) (Q16665 whole entry, looked up): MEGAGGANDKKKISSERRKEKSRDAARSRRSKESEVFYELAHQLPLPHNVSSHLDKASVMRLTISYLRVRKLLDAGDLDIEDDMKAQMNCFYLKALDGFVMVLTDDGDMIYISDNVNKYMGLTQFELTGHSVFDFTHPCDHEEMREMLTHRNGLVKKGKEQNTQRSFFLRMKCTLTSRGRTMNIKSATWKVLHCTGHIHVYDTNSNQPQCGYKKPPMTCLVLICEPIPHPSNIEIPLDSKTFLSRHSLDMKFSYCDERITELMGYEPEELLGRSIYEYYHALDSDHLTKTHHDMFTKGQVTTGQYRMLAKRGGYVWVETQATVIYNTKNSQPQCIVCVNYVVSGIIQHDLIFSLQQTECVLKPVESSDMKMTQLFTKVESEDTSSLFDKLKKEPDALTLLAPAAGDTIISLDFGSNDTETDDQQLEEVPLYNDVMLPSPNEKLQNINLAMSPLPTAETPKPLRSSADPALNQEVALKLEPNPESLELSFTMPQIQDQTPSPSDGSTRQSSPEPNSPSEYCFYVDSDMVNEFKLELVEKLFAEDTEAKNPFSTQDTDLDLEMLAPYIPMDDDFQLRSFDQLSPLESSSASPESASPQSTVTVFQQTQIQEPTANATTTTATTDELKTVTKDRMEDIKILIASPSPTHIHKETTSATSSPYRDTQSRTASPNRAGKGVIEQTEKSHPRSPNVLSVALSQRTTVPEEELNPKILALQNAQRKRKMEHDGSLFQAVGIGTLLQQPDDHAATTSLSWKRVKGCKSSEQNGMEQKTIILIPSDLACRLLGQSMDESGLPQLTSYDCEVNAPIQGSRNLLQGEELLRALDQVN
Sequence of Hepatocyte nuclear factor 3-beta (Homo sapiens) (Q9Y261 whole entry, looked up): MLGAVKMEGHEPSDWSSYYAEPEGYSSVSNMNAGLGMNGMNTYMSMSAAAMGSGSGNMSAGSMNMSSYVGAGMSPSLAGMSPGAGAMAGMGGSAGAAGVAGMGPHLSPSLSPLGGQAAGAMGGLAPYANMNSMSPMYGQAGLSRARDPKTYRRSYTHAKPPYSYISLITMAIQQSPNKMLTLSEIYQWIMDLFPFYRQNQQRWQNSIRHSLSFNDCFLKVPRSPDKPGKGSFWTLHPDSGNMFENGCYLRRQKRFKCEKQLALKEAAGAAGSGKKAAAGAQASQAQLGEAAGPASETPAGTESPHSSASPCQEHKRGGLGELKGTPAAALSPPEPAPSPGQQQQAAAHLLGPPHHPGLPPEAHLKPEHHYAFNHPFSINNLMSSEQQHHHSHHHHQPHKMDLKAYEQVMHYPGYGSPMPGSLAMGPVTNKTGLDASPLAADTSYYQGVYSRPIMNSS
Sequence of Heat shock factor protein 1 (Homo sapiens) (Q00613 whole entry, looked up): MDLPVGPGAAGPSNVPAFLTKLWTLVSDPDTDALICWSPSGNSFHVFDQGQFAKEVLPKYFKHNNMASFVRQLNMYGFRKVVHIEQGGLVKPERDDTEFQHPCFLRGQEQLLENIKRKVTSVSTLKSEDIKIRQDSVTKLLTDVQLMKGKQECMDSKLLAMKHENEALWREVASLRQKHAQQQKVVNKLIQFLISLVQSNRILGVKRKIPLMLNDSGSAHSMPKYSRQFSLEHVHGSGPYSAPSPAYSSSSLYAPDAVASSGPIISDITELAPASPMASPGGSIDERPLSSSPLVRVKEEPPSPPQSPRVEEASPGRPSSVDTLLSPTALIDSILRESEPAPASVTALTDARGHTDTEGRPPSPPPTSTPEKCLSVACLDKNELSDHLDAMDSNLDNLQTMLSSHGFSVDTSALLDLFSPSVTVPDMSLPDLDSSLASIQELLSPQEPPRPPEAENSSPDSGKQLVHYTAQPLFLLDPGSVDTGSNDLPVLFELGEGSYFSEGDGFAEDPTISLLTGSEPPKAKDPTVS

Consider `CCCC(CC)c1ccccc1` (stereo unspecified), for which the result in experiment [1], in [2], in [3], in experiment [4], in experiment [5] and in experiment [7] was inactive. The compound was called inactive in experiment [8], in [9], in experiment [10], in experiment [11], in experiment [12] and in experiment [13]. Besides, the compound was called inactive in [14], in experiment [15], in [16], in experiment [17] and in experiment [18]. Also, in [6], the concentration at half-maximal activity (AC50) was 45.1 µM (active).
With `CCCc1ccc(O)c(OC)c1`, the call in [1], in experiment [2], in experiment [3], in [4], in experiment [5] and in [6] was inactive. Moreover, the result in experiment [7], in experiment [8], in [9], in [10], in experiment [11] and in experiment [12] was inactive. The compound was classed as inactive in [13], in experiment [14], in experiment [15], in experiment [16], in [17] and in experiment [18].
Regarding `CCCCCCC=O`, the outcome in [1], in experiment [2], in [3], in [4], in experiment [5] and in [7] was inactive. Also, the call in [8], in experiment [9], in experiment [10], in experiment [11], in experiment [12] and in experiment [13] was inactive. The compound was classed as inactive in experiment [14], in [15], in experiment [16] and in experiment [18]. In addition, the half-maximal activity concentration (AC50) in [6] is 26.7 µM (active).
As to `CC1(C)[C@@H]2CC[C@@]1(C)C(=O)C2`, the result in [1], in experiment [2], in [3], in experiment [4], in [5] and in [6] was inactive. The call in experiment [7], in experiment [8], in [9], in experiment [10], in experiment [11] and in experiment [12] was inactive. For the same compound, the result in experiment [13], in experiment [19], in experiment [14], in [15], in experiment [16] and in experiment [17] was inactive. The call in [18] was inactive.
Turning to `C=CC(=O)OCCCCCCCCCC`, the compound was called inactive in experiment [1], in experiment [2], in experiment [3], in experiment [4], in [5] and in experiment [6]. Further, the call in experiment [7], in experiment [8], in [9], in experiment [10], in experiment [11] and in experiment [12] was inactive. Also, the call in [19], in [14], in experiment [15], in experiment [16] and in experiment [18] was inactive.
Take `C[Si]1(C)O[Si](C)(C)O[Si](C)(C)O[Si](C)(C)O[Si](C)(C)O1`: the compound was classed as inactive in experiment [1], in experiment [2], in experiment [3], in experiment [4], in [5] and in experiment [6]. For the same compound, the compound was classed as inactive in experiment [7], in experiment [8], in experiment [9], in experiment [10], in experiment [11] and in [12]. Besides, the call in experiment [13], in experiment [19], in experiment [14], in experiment [15], in experiment [16] and in [17] was inactive. Besides, the compound was classed as inactive in experiment [18].
With `O=C1CCCCC1C1CCCCC1` (stereo unspecified), the result in experiment [1], in experiment [2], in [3], in experiment [4], in experiment [5] and in experiment [6] was inactive. For the same compound, the call in [7], in [8], in experiment [9], in [10], in experiment [11] and in experiment [12] was inactive. Moreover, the compound was called inactive in [19], in [14], in experiment [15], in experiment [16], in experiment [17] and in experiment [18].
